Publication PMC9911399, “Two distinct binding modes provide the RNA-binding protein RbFox with extraordinary sequence specificity”
Positions count from the first letter of the chain named. The full ranking holds about 16,000 sequences; the median of “ka relative to ugcaugu” is about 0.096, and the highest 2% start at about 0.35. This excerpt belongs to a sample that is enriched for the highest values.

T1: RBFOX1 RRM RbFoxmut (Fox-RRM*) (Homo sapiens, UniProt Q9NWB1 109-208, R118D;E147R;N151S;E152T)
T1 sequence: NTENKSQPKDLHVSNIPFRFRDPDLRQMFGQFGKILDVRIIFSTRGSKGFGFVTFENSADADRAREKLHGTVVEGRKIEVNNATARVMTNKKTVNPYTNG

B1: AACUUUG (DNA:RNA)
RNA: GGGAGACCGGAAUUCAGAUUGUCCAACUUUGUUAAAUCCCGUCGUAGCCACCA
DNA 1: CAATCTGAATTCCGGTCTCCC
DNA 2: TGGTGGCTACGACGGGATT
B2: AAGUAAA (DNA:RNA)
RNA: B1 RNA with C27G, U29A, U30A, G31A
DNA 1: CAATCTGAATTCCGGTCTCCC
DNA 2: TGGTGGCTACGACGGGATT
B3: GGUAUCG (DNA:RNA)
RNA: B1 RNA with A25G, A26G, C27U, U28A, U30C
DNA 1: CAATCTGAATTCCGGTCTCCC
DNA 2: TGGTGGCTACGACGGGATT
B4: AAGUAUG (DNA:RNA)
RNA: B1 RNA with C27G, U29A
DNA 1: CAATCTGAATTCCGGTCTCCC
DNA 2: TGGTGGCTACGACGGGATT
B5: CAUAUGU (DNA:RNA)
RNA: B1 RNA with A25C, C27U, U28A, U30G, G31U
DNA 1: CAATCTGAATTCCGGTCTCCC
DNA 2: TGGTGGCTACGACGGGATT
B6: AGGUAUC (DNA:RNA)
RNA: B1 RNA with A26G, C27G, U29A, G31C
DNA 1: CAATCTGAATTCCGGTCTCCC
DNA 2: TGGTGGCTACGACGGGATT
B7: CGGUAUG (DNA:RNA)
RNA: B1 RNA with A25C, A26G, C27G, U29A
DNA 1: CAATCTGAATTCCGGTCTCCC
DNA 2: TGGTGGCTACGACGGGATT
B8: AAGUAUC (DNA:RNA)
RNA: B1 RNA with C27G, U29A, G31C
DNA 1: CAATCTGAATTCCGGTCTCCC
DNA 2: TGGTGGCTACGACGGGATT
B9: CUUAUGU (DNA:RNA)
RNA: B1 RNA with A25C, A26U, C27U, U28A, U30G, G31U
DNA 1: CAATCTGAATTCCGGTCTCCC
DNA 2: TGGTGGCTACGACGGGATT
B10: CGUAUGU (DNA:RNA)
RNA: B1 RNA with A25C, A26G, C27U, U28A, U30G, G31U
DNA 1: CAATCTGAATTCCGGTCTCCC
DNA 2: TGGTGGCTACGACGGGATT
B11: AGGUAGC (DNA:RNA)
RNA: B1 RNA with A26G, C27G, U29A, U30G, G31C
DNA 1: CAATCTGAATTCCGGTCTCCC
DNA 2: TGGTGGCTACGACGGGATT
B12: CCCGGUA (DNA:RNA)
RNA: B1 RNA with A25C, A26C, U28G, U29G, G31A
DNA 1: CAATCTGAATTCCGGTCTCCC
DNA 2: TGGTGGCTACGACGGGATT
B13: AGGUAUG (DNA:RNA)
RNA: B1 RNA with A26G, C27G, U29A
DNA 1: CAATCTGAATTCCGGTCTCCC
DNA 2: TGGTGGCTACGACGGGATT
B14: GCUACCU (DNA:RNA)
RNA: GGGAGACCGGAAUUCAGAUUGUCCGCUACCUUUAAAUCCCGUCGUAGCCACCA
DNA 1: CAATCTGAATTCCGGTCTCCC
DNA 2: TGGTGGCTACGACGGGATT
B15: CCGCCGU (DNA:RNA)
RNA: B14 RNA with G25C, U27G, A28C, C30G
DNA 1: CAATCTGAATTCCGGTCTCCC
DNA 2: TGGTGGCTACGACGGGATT
B16: AUGCGAA (DNA:RNA)
RNA: B1 RNA with A26U, C27G, U28C, U29G, U30A, G31A
DNA 1: CAATCTGAATTCCGGTCTCCC
DNA 2: TGGTGGCTACGACGGGATT
B17: CUGUCGA (DNA:RNA)
RNA: B1 RNA with A25C, A26U, C27G, U29C, U30G, G31A
DNA 1: CAATCTGAATTCCGGTCTCCC
DNA 2: TGGTGGCTACGACGGGATT
B18: AAGGGCC (DNA:RNA)
RNA: B1 RNA with C27G, U28G, U29G, U30C, G31C
DNA 1: CAATCTGAATTCCGGTCTCCC
DNA 2: TGGTGGCTACGACGGGATT
B19: CUCUACC (DNA:RNA)
RNA: B1 RNA with A25C, A26U, U29A, U30C, G31C
DNA 1: CAATCTGAATTCCGGTCTCCC
DNA 2: TGGTGGCTACGACGGGATT
B20: UAGCGCA (DNA:RNA)
RNA: B1 RNA with A25U, C27G, U28C, U29G, U30C, G31A
DNA 1: CAATCTGAATTCCGGTCTCCC
DNA 2: TGGTGGCTACGACGGGATT
B21: CGUAUGA (DNA:RNA)
RNA: B14 RNA with G25C, C26G, C29U, C30G, U31A
DNA 1: CAATCTGAATTCCGGTCTCCC
DNA 2: TGGTGGCTACGACGGGATT
B22: UCGUAUG (DNA:RNA)
RNA: B1 RNA with A25U, A26C, C27G, U29A
DNA 1: CAATCTGAATTCCGGTCTCCC
DNA 2: TGGTGGCTACGACGGGATT
B23: GGUAUGA (DNA:RNA)
RNA: B14 RNA with C26G, C29U, C30G, U31A
DNA 1: CAATCTGAATTCCGGTCTCCC
DNA 2: TGGTGGCTACGACGGGATT
B24: GUUAUGA (DNA:RNA)
RNA: B14 RNA with C26U, C29U, C30G, U31A
DNA 1: CAATCTGAATTCCGGTCTCCC
DNA 2: TGGTGGCTACGACGGGATT
B25: UCGUCCG (DNA:RNA)
RNA: B14 RNA with G25U, U27G, A28U, U31G
DNA 1: CAATCTGAATTCCGGTCTCCC
DNA 2: TGGTGGCTACGACGGGATT
B26: GUCCUCG (DNA:RNA)
RNA: B1 RNA with A25G, A26U, U28C, U30C
DNA 1: CAATCTGAATTCCGGTCTCCC
DNA 2: TGGTGGCTACGACGGGATT
B27: UAGUCAA (DNA:RNA)
RNA: B1 RNA with A25U, C27G, U29C, U30A, G31A
DNA 1: CAATCTGAATTCCGGTCTCCC
DNA 2: TGGTGGCTACGACGGGATT
B28: GUUGUUC (DNA:RNA)
RNA: B1 RNA with A25G, A26U, C27U, U28G, G31C
DNA 1: CAATCTGAATTCCGGTCTCCC
DNA 2: TGGTGGCTACGACGGGATT
B29: CGAAUCG (DNA:RNA)
RNA: B1 RNA with A25C, A26G, C27A, U28A, U30C
DNA 1: CAATCTGAATTCCGGTCTCCC
DNA 2: TGGTGGCTACGACGGGATT
B30: UGAACCG (DNA:RNA)
RNA: B14 RNA with G25U, C26G, U27A, U31G
DNA 1: CAATCTGAATTCCGGTCTCCC
DNA 2: TGGTGGCTACGACGGGATT
B31: GAAUUGU (DNA:RNA)
RNA: B1 RNA with A25G, C27A, U30G, G31U
DNA 1: CAATCTGAATTCCGGTCTCCC
DNA 2: TGGTGGCTACGACGGGATT
B32: GAACCGU (DNA:RNA)
RNA: B14 RNA with C26A, U27A, A28C, C30G
DNA 1: CAATCTGAATTCCGGTCTCCC
DNA 2: TGGTGGCTACGACGGGATT
B33: UGAAUCG (DNA:RNA)
RNA: B1 RNA with A25U, A26G, C27A, U28A, U30C
DNA 1: CAATCTGAATTCCGGTCTCCC
DNA 2: TGGTGGCTACGACGGGATT
B34: GAAUCCG (DNA:RNA)
RNA: B1 RNA with A25G, C27A, U29C, U30C
DNA 1: CAATCTGAATTCCGGTCTCCC
DNA 2: TGGTGGCTACGACGGGATT
B35: CGAUCGC (DNA:RNA)
RNA: B1 RNA with A25C, A26G, C27A, U29C, U30G, G31C
DNA 1: CAATCTGAATTCCGGTCTCCC
DNA 2: TGGTGGCTACGACGGGATT
B36: GAAUCGC (DNA:RNA)
RNA: B1 RNA with A25G, C27A, U29C, U30G, G31C
DNA 1: CAATCTGAATTCCGGTCTCCC
DNA 2: TGGTGGCTACGACGGGATT
B37: GAAUCGU (DNA:RNA)
RNA: B14 RNA with C26A, U27A, A28U, C30G
DNA 1: CAATCTGAATTCCGGTCTCCC
DNA 2: TGGTGGCTACGACGGGATT
B38: UGAAUUG (DNA:RNA)
RNA: B1 RNA with A25U, A26G, C27A, U28A
DNA 1: CAATCTGAATTCCGGTCTCCC
DNA 2: TGGTGGCTACGACGGGATT
B39: GAAAUCG (DNA:RNA)
RNA: B1 RNA with A25G, C27A, U28A, U30C
DNA 1: CAATCTGAATTCCGGTCTCCC
DNA 2: TGGTGGCTACGACGGGATT
B40: GGAUCGC (DNA:RNA)
RNA: B14 RNA with C26G, U27A, A28U, C30G, U31C
DNA 1: CAATCTGAATTCCGGTCTCCC
DNA 2: TGGTGGCTACGACGGGATT

These binders were tested against T1, RBFOX1 RRM RbFoxmut (Fox-RRM*) (assay: EMSA; HiTS-Eq, 1 nM pool, 10 min; buffer printed only for the single-RNA assays: 10 mM Tris pH 7.5, 150 mM NaCl, 3.4 mM EDTA, 0.001% NP-40, 30 C). Conditions: tags: His6 N-terminal (pET28a); label: 5' 32P.
In short: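 Relative association constants, normalised to the cognate motif, were derived by comparing read counts of each RNA species with those of the control reaction. The RNA sequenced was the free fraction, separated by 8% native PAGE after a 10 min equilibration in 50 µL of 1 nM 5′-radiolabelled RNA (7 randomized nucleotides) with increasing concentrations of purified wild-type or mutant RbFox RRM.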

Binder | binding signal
B1 | 0.0853 KA relative to UGCAUGU
B2 | 0.124 KA relative to UGCAUGU
B3 | 0.348 KA relative to UGCAUGU
B4 | 0.498 KA relative to UGCAUGU
B5 | 0.149 KA relative to UGCAUGU
B6 | 0.191 KA relative to UGCAUGU
B7 | 0.885 KA relative to UGCAUGU
B8 | 0.151 KA relative to UGCAUGU
B9 | 0.158 KA relative to UGCAUGU
B10 | 0.554 KA relative to UGCAUGU
B11 | 0.114 KA relative to UGCAUGU
B12 | 0.111 KA relative to UGCAUGU
B13 | 1.01 KA relative to UGCAUGU
B14 | 0.0731 KA relative to UGCAUGU
B15 | 0.133 KA relative to UGCAUGU
B16 | 0.131 KA relative to UGCAUGU
B17 | 0.0775 KA relative to UGCAUGU
B18 | 0.148 KA relative to UGCAUGU
B19 | 0.0729 KA relative to UGCAUGU
B20 | 0.124 KA relative to UGCAUGU

Binder | binding signal
B21 | 0.258 KA relative to UGCAUGU
B22 | 0.87 KA relative to UGCAUGU
B23 | 0.468 KA relative to UGCAUGU
B24 | 0.206 KA relative to UGCAUGU
B25 | 0.0959 KA relative to UGCAUGU
B26 | 0.114 KA relative to UGCAUGU
B27 | 0.0801 KA relative to UGCAUGU
B28 | 0.106 KA relative to UGCAUGU
B29 | 0.374 KA relative to UGCAUGU
B30 | 0.0911 KA relative to UGCAUGU
B31 | 0.192 KA relative to UGCAUGU
B32 | 0.126 KA relative to UGCAUGU
B33 | 0.363 KA relative to UGCAUGU
B34 | 0.219 KA relative to UGCAUGU
B35 | 0.0736 KA relative to UGCAUGU
B36 | 0.512 KA relative to UGCAUGU
B37 | 0.576 KA relative to UGCAUGU
B38 | 0.174 KA relative to UGCAUGU
B39 | 0.0585 KA relative to UGCAUGU
B40 | 0.23 KA relative to UGCAUGU
